The list is not random: actives were taken first. Their share in the collection is about 5.1%.
MPTP block: mitochondrial permeability transition pore inhibitors, primary screen, biochemical, isolated mouse mitochondria, absorbance; Ca2+ swelling absorbance, 30 min; 360,000 compounds, 1.4% hits; inhibition, % at 10 µM;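 active = inhibition of 50% or more, scaled per plate between neutral and stimulator controls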
CRFBP-R2 agonist: agonists of CRF-BP/CRF-R2 complex, primary screen, cell-based, HEK293, calcium dye fluorescence, uHTS | CRF-binding protein / CRF receptor 2 complex (human) | calcium dye fluorescence (FLIPR); percent of saturating CRF peptide response | activation, % at 13.2 µM | 350,000 compounds, 0.46% hits | AID 588473, 2011;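 active = activation of at least 50%, plus an integration ratio under a set limit after plate pattern correction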
CRFR2-BP antag: antagonists of CRF-BP/CRF-R2 complex, primary screen, cell-based, HEK293, calcium dye fluorescence, uHTS | CRF-induced calcium fluorescence | 350,000 compounds, 0.59% hits | AID 588475, 2011 | inhibition, % at 11.8 µM;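 active = inhibition of the ligand-induced calcium signal above about 50% at the single tested concentration, limit read from the data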
GRIN3A LBD mod: binders of NR3A ligand-binding domain, primary screen, biophysical, differential scanning fluorimetry, uHTS; Glutamate receptor ionotropic, NMDA 3A (GRIN3A) ligand-binding domain; NR3A LBD differential scanning fluorimetry, Tm shift; 0% = protein alone, 100% = glycine-bound protein; Tm shift relative to glycine control, % at 25 µM; 340,000 compounds, 2.5% hits; AID 1259313, 2017;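 active = melting temperature shift of at least 10% of the positive control shift, at one fixed dose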
ANO1 activ: TMEM16A chloride channel activators or potentiators, primary screen, cell-based, HTS; Anoctamin-1 (Mus musculus), Q8BHY3; HEK293 TMEM16A/YFP-H148Q/I152L, iodide quench fluorescence; stronger effect = lower value; B-score at 10 µM; 340,000 compounds, 0.3% hits; AID 623877, 2012;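 active = fluorescence-ratio B-score plate-corrected deviation score at least 3 library SD below zero, with starting fluorescence score within 5 deviations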;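 note: channel opened by trigger with iodide after compound preincubation; score built on the fluorescence ratio of max minus min over baseline; more negative score means more quench and so TMEM16A activation or potentiation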
Target sequence (Q8BHY3 whole entry, looked up): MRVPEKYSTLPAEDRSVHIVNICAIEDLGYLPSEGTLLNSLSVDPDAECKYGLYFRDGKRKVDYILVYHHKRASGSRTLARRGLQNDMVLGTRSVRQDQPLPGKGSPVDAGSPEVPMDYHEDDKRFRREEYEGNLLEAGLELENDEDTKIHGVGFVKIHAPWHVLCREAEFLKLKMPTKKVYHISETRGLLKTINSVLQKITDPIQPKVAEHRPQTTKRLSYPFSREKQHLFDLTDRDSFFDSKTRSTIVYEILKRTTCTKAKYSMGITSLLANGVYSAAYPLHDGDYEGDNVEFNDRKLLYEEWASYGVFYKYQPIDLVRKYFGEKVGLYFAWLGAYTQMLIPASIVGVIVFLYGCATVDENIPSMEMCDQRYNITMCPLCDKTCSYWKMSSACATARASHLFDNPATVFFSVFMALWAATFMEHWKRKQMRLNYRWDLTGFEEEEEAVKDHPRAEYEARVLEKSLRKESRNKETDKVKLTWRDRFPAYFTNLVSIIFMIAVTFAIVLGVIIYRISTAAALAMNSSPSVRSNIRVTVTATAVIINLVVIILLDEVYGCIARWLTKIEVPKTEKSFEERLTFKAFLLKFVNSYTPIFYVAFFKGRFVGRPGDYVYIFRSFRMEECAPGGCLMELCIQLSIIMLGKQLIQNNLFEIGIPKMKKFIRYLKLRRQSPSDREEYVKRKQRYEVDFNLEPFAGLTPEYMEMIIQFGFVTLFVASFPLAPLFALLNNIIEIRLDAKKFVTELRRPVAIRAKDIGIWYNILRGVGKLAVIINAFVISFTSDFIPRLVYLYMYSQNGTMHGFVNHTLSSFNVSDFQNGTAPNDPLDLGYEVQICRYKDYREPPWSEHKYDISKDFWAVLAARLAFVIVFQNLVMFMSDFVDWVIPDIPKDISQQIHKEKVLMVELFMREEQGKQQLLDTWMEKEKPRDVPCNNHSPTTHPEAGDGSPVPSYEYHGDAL
ANO1 block: TMEM16A chloride channel inhibitors, primary screen, cell-based, HTS; normalized B-score (activity score, 25-100; higher = stronger inhibition) at 10 µM; Anoctamin-1 (Mus musculus), Q8BHY3; 310,000 compounds, 1.2% hits; HEK293 TMEM16A/YFP iodide influx fluorescence, ionomycin; AID 588511, 2011;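 active = ratio plate-corrected score three or more library SD toward inhibition, starting fluorescence score within five deviations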;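 note: score derived from kinetic fluorescence span divided by baseline fluorescence per well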
Numbers stand for hits; - = inactive; . = no result given.

SMILES	MPTP block	CRFBP-R2 agonist	CRFR2-BP antag	GRIN3A LBD mod	ANO1 activ	ANO1 block
COc1cccc(CN(Cc2ccco2)C(c2ccc(F)cc2)c2nnnn2C(C)(C)C)c1 (stereo unspecified)	-	-	-	-	-26	-
COc1ccc(CCC(=O)Nc2ccc(C)c(S(=O)(=O)N(C)C)c2)cc1OC	-	-	-	-	-	-
Cc1ccccc1C1c2[nH]c3ccccc3c2C[C@H]2C(=O)N(c3ccccc3C(=O)NCCCN3CCOCC3)C(=O)N12 (stereo partly specified)	-	-	-	-	-	-
Nc1nc(Nc2cccc(F)c2)nc2ccccc12	-	-	-	26.5	-	-
CN(C)c1ccc(/C=C/c2ccc3ccccc3n2)cc1	-	90	-	-	-	-
Cc1ccc(S(=O)(=O)Nc2nc(C)c(NC(=O)Nc3ccc(Cl)cc3Cl)s2)cc1	-	-	-	28	-	-
COc1ccc(C(=O)c2sc3nc(-c4ccccc4)ccc3c2N)cc1OC	-	52	-	-	-	-
CC(Oc1ccc(F)cc1)C(=O)Nc1cccc(S(=O)(=O)N(C)c2ccccc2)c1 (stereo unspecified)	-	-	-	.	.	.
CCn1cc(/C=N/NC(=O)c2cc3c(ccc4ccccc43)o2)c2ccccc21	-	-	-	25.6	-	-
COc1cc(C(=O)NNC(=O)COc2ccccc2Cl)ccc1OCC(=O)N1CCOCC1	-	-	-	-	-	.
Cc1ccc(C(=O)NC(C)c2nnc(SCC(=O)NC3CCCC3)n2C)cc1 (stereo unspecified)	-	-	-	-	-	-
Cc1ccc2c(c1)N(C(=O)CCC(=O)NCCN1CCOCC1)CC(C)O2 (stereo unspecified)	-	-	-	-	-	-
COC(=O)[C@@]1(Cc2ccc(OC)cc2)[C@H]2c3cc(C(=O)N4CCCC4)n(Cc4ccsc4Br)c3C[C@H]2CN1C(=O)c1ccccc1	-	.	.	.	.	.
O=C(N/N=C/c1cn(-c2ccccc2)nc1-c1cccnc1)c1ccccc1	-	-	-	-	-	-
COc1ccc(C2=NNC(c3ccco3)=Nc3ccc(F)cc32)cc1	-	-	54	-	-	-
CCCCNC(=O)c1onc(CSc2ccc(C(C)C)cc2)c1C(=O)O	-	-	-	-	-	25
COCCn1c(=NC(=O)c2cc(-c3cccs3)nc3ccccc23)sc2cc(S(N)(=O)=O)ccc21	-	-	-	28.2	-	-
COc1cccc(-c2nc(C#N)c(N3CCN(C(=O)c4ccco4)CC3)o2)c1	-	-	-	11	-	-
Cc1ccc(C(CC(=O)NCc2ccco2)c2ccc(OC(C)C)cc2)cc1 (stereo unspecified)	-	-	51	-	-	-
CCC(=O)N1CCC1(C)C(=O)NCc1ccccc1SC (stereo unspecified)	-	.	.	.	.	.
COc1ccc(-c2nn(-c3ccccc3)cc2/C=N/O)cc1OC	-	-	-	-	-	-
O=[N+]([O-])c1ccc(Cl)cc1CN1CCCCCC1	-	-	-	-	-	-
CN(CC(=O)Nc1ccc(Cl)c(C(F)(F)F)c1)C(=O)c1cc(-c2ccncc2)nc2ccccc12	-	-	-	21	-	-
COc1cc(/C=N/N(C)c2ccccc2)cc(Cl)c1O	-	-	53	-	-	-
COc1ccc(Br)cc1CNC(C)c1ccccc1 (stereo unspecified)	-	-	-	21	-	-
SMILES	MPTP block	CRFBP-R2 agonist	CRFR2-BP antag	GRIN3A LBD mod	ANO1 activ	ANO1 block
Nc1ccc2c(c1)C(=O)c1ccc(Br)cc1-2	-	-	-	26	-	.
CC(C)[C@H](NC(=O)c1ccccc1)C(=O)Nc1ccc2c(c1)OCO2	-	-	-	-	-	.
O=C(Nc1nc2ccccc2n1CCN1CCCCC1)C1CCCCC1	-	-	-	-	-	25
CCOC(=O)c1ccc(NC(=O)Oc2ccccc2)cc1	-	-	-	34	-	-
Nc1cc([N+](=O)[O-])ccc1N1C(=O)CCCC1=O	-	-	-	-	-	-
O=C(Nc1nc2c(F)cc(F)cc2s1)c1ccc([N+](=O)[O-])o1	-	-	80	-	-	-
O=C(CSc1nnc(C2COc3ccccc3O2)o1)NC1CCCCC1 (stereo unspecified)	-	-	54.2	-	-	-
N#Cc1cccc(NC(=O)NCCc2c[nH]c3ccccc23)c1	-	-	-	11	-	-
CCN1CCN(c2nnc(-c3ccccc3)c3ccccc23)CC1	-	-	-	-	-	-
O=C(Nc1ccccc1Cl)OCC#CCOC(=O)Nc1ccccc1Cl	-	-	-	.	.	.
O=C(CSc1nc2ccccc2[nH]1)Nc1ccc(F)c(F)c1	-	-	-	-	-	-
COc1cccc(C(=O)Nc2nc(-c3ccncc3)cs2)c1	-	-	-	-	-	-
CCOc1cc(C(=S)N2CCOCC2)ccc1OS(=O)(=O)c1ccccc1	-	-	-	11.0	-	-
O=C(Cn1c2ccccc2c2nc3n(c(=O)c21)CCS3)N1CCCC1	-	-	-	-	-	-
Cc1ccc2oc(=O)cc(/C=C/c3ccccc3)c2c1	-	-	-	18	-	-
CCCNC(=O)C1(C)CCCN(CC(=O)c2ccccc2OC)C1 (stereo unspecified)	-	.	.	.	.	.
O=[N+]([O-])c1cccc(COc2ccccc2CO)c1	-	.	.	.	.	.
CCOc1ncccc1C(=O)NNC(=O)c1cccc(S(=O)(=O)N2CCOCC2)c1	-	-	-	-	-	.
CC(=O)Nc1ccc(-c2cn3cc(C)ccc3n2)cc1	-	-	-	20	-	-
Cc1ccc(NC(=O)c2ncn(CCCN[C@H](C)c3cccc4ccccc34)n2)cc1C	-	-	-	-	.	.
Cc1ccc(NC(=O)Nc2nnc(Cc3ccc([N+](=O)[O-])cc3)s2)cc1	-	-	-	22.1	-	-
CCn1cc(C(=O)NCCCN(CC(C)C)CC(C)C)c(=O)c2cc(S(=O)(=O)N(C)C3CCCCC3)ccc21	-	76	-	-	-13	-
COc1cc2c(-c3ccc(O)cc3)nc3c(c(C)nn3-c3ccccc3)c2cc1OC	-	-	-	28	-	-
Cn1c2ccccc2c(=O)c2c(=O)n(C3CCCCC3)c(-c3cccs3)nc21	-	116	-	-	-	-
COc1ccc2cc(CCNC(=O)c3cc4ccccc4o3)c(=O)[nH]c2c1	-	-	-	20.7	-	-
